Sampled rows, rich in hits. Any-hit rate of the full collection: about 12%.
Sfp inh: qHTS Assay for Inhibitors of Bacillus subtilis Sfp phosphopantetheinyl transferase (PPTase) | Potency, µM, for inactives: largest response in the series, negative = inhibition, most hits filed as inhibitors | 4'-phosphopantetheinyl transferase ffp (Bacillus subtilis), Q9F4F7 | Biochemical Sfp PPTase activity, qHTS | 310,000 compounds, 3.5% hits;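 also: the enzyme is Sfp with the accession as filed and its product quenches rhodamine fluorescence; 0% = enzyme reaction without inhibitor and -100% = no enzyme wells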
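Reaction rates are the 30-min fluorescence difference (ex 525, em 598 nm) in wells containing 15 nM Sfp, 5 uM rhodamine-CoA and 12.5 uM BHQ-2-YbbR at pH 7.6 with 10 mM MgCl2.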
TDP1 inh: qHTS Assay for Inhibitors of Tyrosyl-DNA Phosphodiesterase (TDP1); recombinant TDP1, AlphaScreen DNA substrate cleavage; 350,000 compounds, 0.28% hits; Potency, µM (doses to about 130 µM), for inactives: at the highest dose activity change, negative = inhibition, hits mostly inhibitors; also: % is scaled to controls: 0 for no effect and ±100 for the full control effect; nearly all actives have a fitted effect of over 40% in size
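Recombinant human Tdp1 (E. coli-expressed, 1 nM final) preincubated with compounds 15 min at room temperature, then 5'-biotin/3'-phosphotyrosine-FITC DNA substrate (15 nM final) added for 5 min. AlphaScreen beads (10 ug/ml final) added 10 min; cleavage lowers signal.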
JMJD2A Tudor: qHTS Assay for Inhibitors of JMJD2A-Tudor Domain; Lysine-specific demethylase 4A (Homo sapiens), O75164; AlphaScreen JMJD2A-Tudor / H3K4me3 peptide binding; Potency, µM (series often up to 114 µM), for inactives: at the highest dose activity change, negative = inhibition, usual class: inhibitors; 390,000 compounds, 4.4% hits; AID 504339, 2011; also: % is scaled to controls: 0 for no effect and ±100 for the full control effect; nearly all actives have a fitted effect of over 50% in size
BAZ2B block: qHTS Assay for Inhibitors of BAZ2B. Potency, µM (top dose mostly 114 µM), inactives show at the highest dose activity change, negative = inhibition, usual class: inhibitors. AlphaScreen BAZ2B-H3K14Ac peptide displacement. AID 504333, 2011. 360,000 compounds, 4.4% hits; also: % is scaled to controls: 0 for no effect and ±100 for the full control effect; nearly all actives have a fitted effect of over 60% in size
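BAZ2B 50 nM plus b-H3(5-23)K14Ac 50 nM, PBS pH 7.4/0.01% Tween-20, 30 min RT; compound added (max 110 uM), 30 min RT; streptavidin donor/Ni-chelate acceptor beads 10 ug/mL final, 20 min dark; AlphaScreen read.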
HP1b chromo inh: HTS for Inhibitors of HP1-beta Chromodomain Interactions with Methylated Histone Tails; AlphaScreen HP1-beta / biotin-H3K9me3 peptide binding; Chromobox protein homolog 1 (Homo sapiens), P83916; Potency, µM (titrated, usually from 114 µM), inactives show top-dose activity change, negative = inhibition, most hits filed as inhibitors; 390,000 compounds, 0.56% hits; also: nearly all actives have a fitted effect of over 70% in size
Target sequence (P83916 whole entry, looked up): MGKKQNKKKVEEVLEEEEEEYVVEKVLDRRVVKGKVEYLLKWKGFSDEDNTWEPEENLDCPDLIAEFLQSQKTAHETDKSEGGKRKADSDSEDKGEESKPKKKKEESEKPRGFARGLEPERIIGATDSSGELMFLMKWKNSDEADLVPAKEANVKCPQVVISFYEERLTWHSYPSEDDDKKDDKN
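AlphaScreen: HP1-beta (50 nM) preformed 30 min with biotin-H3(1-18)K9me3 peptide (50 nM) in PBS pH 7.4, 0.01% Tween-20. Compound added for 30 min at RT, then streptavidin donor/nickel chelate acceptor beads (10 ug/mL) for 30 min.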
G9a inh: qHTS Assay for Inhibitors of Histone Lysine Methyltransferase G9a; Histone-lysine N-methyltransferase EHMT2 (Homo sapiens), Q96KQ7; G9a H3K9 monomethylation, AlphaScreen, 2 h; Potency, µM (highest dose often 102 µM), for inactives: at the top dose activity, negative = inhibition, most hits filed as inhibitors; 350,000 compounds, 8.8% hits; AID 504332, 2011; also: % is scaled to controls: 0 for no effect and ±100 for the full control effect; nearly all actives have a fitted effect of over 75% in size
Target sequence (Q96KQ7 913-1193 limits assumed): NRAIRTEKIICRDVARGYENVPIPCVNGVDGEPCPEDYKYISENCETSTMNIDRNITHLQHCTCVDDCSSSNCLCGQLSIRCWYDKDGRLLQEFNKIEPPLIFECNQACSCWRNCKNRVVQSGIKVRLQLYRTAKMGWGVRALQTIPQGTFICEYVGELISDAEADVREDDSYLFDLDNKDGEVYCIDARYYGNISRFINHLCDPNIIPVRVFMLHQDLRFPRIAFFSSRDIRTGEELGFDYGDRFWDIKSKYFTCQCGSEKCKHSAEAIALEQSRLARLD
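Step 1: enzyme (final 20 nM) with compound, 15 min RT. Step 2: substrate peptide 500 nM and SAM 20 uM, 2 h RT. Step 3: anti-H3K9me1 antibody and AlphaScreen beads, 10 min, then plate read.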
* = called active by the depositor; ? = inconclusive; · = not tested or not shown; [ ] = dose if it differs, or a comment. Calls follow the shape of the dose curve; as a rule, active = well fitted curve in the direction sought with a large enough effect; inconclusive = small, poorly fitted or top-dose-only effect, or another doubt; inactive = no such curve, though single readings can be large; an effect the other way counts as inactive or inconclusive. Potency is read from the fitted curve at half-maximal effect.

SMILES | Sfp inh | TDP1 inh | JMJD2A Tudor | BAZ2B block | HP1b chromo inh | G9a inh
COc1ccc(/C=C/C(=O)Nc2ccccc2C(=O)O)cc1 | 18.0% | 2.3% | -20.5% | -13.0% | 36.6% | -6.1%
O=C1CCCC(O)=C1N=Nc1ccc2c(c1)OCO2 | 7.2% | 8.1% | ? | ? | -30.0% | 19.0%[59 µM]
CN(C)c1ncc(S(=O)(=O)c2ccccc2)c(=O)[nH]1 | 8.9% | · | 5.4% | 1.3% | 74.9% | -2.5%[2.33 µM]
Nc1ccc(S(=O)(=O)NCC(=O)OC2CCOC2=O)cc1[N+](=O)[O-] (centres undefined) | · | 25.1µM* | -25.0% | -13.5% | 16.5% | -1.7%[12.7 µM]
CCOc1cc(/C=N/Nc2nnc(C)n2N)ccc1O | 56.2µM* | · | -15.3% | ? | 18.3% | 25.1µM*
Cc1nnc(SCC2=C(C(=O)O)N3C(=O)C(NC(=O)Cn4nc(C(F)F)cc4C)C3SC2)s1 (centres undefined) | 79.4µM* | · | 25.1µM* | 50.1µM* | 10.2% | 14.1µM*
CCOC(=O)c1cc2c(ccn2C)n1CC(=O)N1CCN(c2ccccc2OC)CC1 | -6.7% | 1.0% | · | ? | · | ?
CC(C)C(NC(=O)c1ccc(Cl)cc1)C(=O)NC1=NCCS1 (centres undefined) | 17.7% | 8.0% | -22.3% | -19.2% | -12.8% | ?
Cc1[nH]n(-c2cccc(Cl)c2)c(=O)c1-c1ccccc1 | 11.9% | 0.0% | -30.4% | ? | 19.1% | 0.7%[59 µM]
Cn1cnnc1SCc1ccc(C(=O)O)cc1 | 16.7% | 0.0% | -5.8% | -2.5% | 28.9% | -7.2%[59 µM]
Cc1cc(C(=O)CSc2nc3ccccc3[nH]2)c(C)n1C | -90.0% | 11.4% | 56.2µM* | ? | ? | ?
c1coc(C2Nc3cccc4cccc(c34)N2)c1 | 3.16µM* | 2.6% | · | ? | · | ?
O=C1C2CCCCN2C(=O)N1CCCN1CCN(c2ccc(F)cc2)CC1 (centres undefined) | -1.4% | · | ? | -3.4% | 33.3% | 11.6%[0.501 µM]
COc1ccc(Cl)cc1C(=O)NCc1nc(-c2cccc(C)c2)no1 | · | -4.9% | -8.0% | 4.1% | 38.4% | 9.0%[59 µM]
CCCCCc1nnc(NC(=O)Cc2ccc([N+](=O)[O-])cc2)s1 | -7.2% | 3.6% | -31.7% | -2.4% | 6.2% | 44.7µM*
Cc1c(O)c(=O)ccn1Cc1ccccc1 | -2.1% | 6.9%[21 µM] | -8.5% | ? | 51.8% | 31.6µM*
CC(C)CNC(=O)C1CCN(c2ccc(S(=O)(=O)N3CCOCC3)cc2[N+](=O)[O-])CC1 | 19.0% | 2.5% | -16.3% | -18.3% | 21.7% | -22.6%[12.7 µM]
Nc1nnc(CC(=O)N/N=C/c2cc([N+](=O)[O-])cc(Br)c2O)s1 | -15.8% | 2.7% | 79.4µM* | 50.1µM* | -14.3% | 22.4µM*
CC(=O)NNC(=S)NC(=O)c1cccc([N+](=O)[O-])c1 | 11.2µM* | 3.4% | 8.91µM* | ? | ? | ?
CC/C(=C\C(=O)c1ccncc1)Nc1ccc(Br)cc1 | -14.0% | 1.1% | ? | 50.1µM* | ? | ?
CCCCCCn1c(=O)c(-c2ccccc2)c(O)c2ccccc21 | -11.6% | 3.9% | -4.7% | 8.2% | 23.2% | 36.4%[12.7 µM]
O=C(NCc1ccc(F)cc1)C(c1ccccc1)c1ccccc1 | 10.1% | · | 3.6% | -4.6% | 58.0% | 10.1%[59 µM]
CC1=C(C(=O)Nc2cccc(C(F)(F)F)c2)C(c2ccccn2)n2ncnc2N1 (centres undefined) | · | 0.6% | 50.1µM* | ? | 4.7%[57 µM] | 20µM*
Cc1cc(=S)c2ccccc2[nH]1 | 56.2µM* | 0.6% | ? | ? | 10.8% | 2µM*
CCN1CCCc2cc(CN(CCN3CCOCC3)C(=S)Nc3ccccc3OC)ccc21 | 15.1% | 6.7% | 39.8µM* | 39.8µM* | -37.8%[57 µM] | 25.1µM*

High-throughput results from PubChem BioAssay.
